Measured values reported in PubChem BioAssay (EPA / NIEHS).
The source made the active and inactive calls. How the source made its calls: active means hit-call score of the fitted dose curve at least 0.9, where 1 is the maximum; inactive means score below 0.9.

Columns and labels:
[1] = read-out: Fatty acid synthase (Homo sapiens) (UniProt P49327); assay: LTEA_HepaRG_FASN: Life Technologies and Expression Analysis (LTEA) Assay for Fatty Acid Synthase (FASN) using HepaRG (AID 2283448); conditions: mRNA level, 48 h; actives raise or lower the signal;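 on AC50: differentiated human HepaRG liver cells in serum-free induction medium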
In short: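 HepaRG, 48 h exposure, 8-pt half-log series top 100 uM, 0.5% DMSO vehicle, duplicates. Readout: FASN transcript by Fluidigm qRT-PCR; housekeeping-normalized; bidirectional curve fit vs DMSO baseline.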

[2] = read-out: Cyclin D2 (CCND2), CCND2 (gene 894); assay: LTEA_HepaRG_CCND2: Life Technologies and Expression Analysis (LTEA) Assay for Cyclin D2 (CCND2) using HepaRG (AID 2283449); conditions: mRNA level, 48 h; actives raise or lower the signal;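 further: CCND2 transcript measured by TaqMan qRT-PCR and normalised to three housekeeping genes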
In short: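 HepaRG, 48 h dosing, 8-pt half-log curve from 100 uM, 0.5% DMSO; duplicate wells. Readout: CCND2 transcript by microfluidic qRT-PCR, housekeeping-normalised; bidirectional fit vs DMSO baseline.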

[3] = read-out: Cyclin Dependent Kinase Inhibitor 1A (CDKN1A), CDKN1A (gene 1026); assay: LTEA_HepaRG_CDKN1A: Life Technologies and Expression Analysis (LTEA) Assay for Cyclin Dependent Kinase Inhibitor 1A (CDKN1A) using HepaRG (AID 2283450); conditions: mRNA level, 48 h; actives raise or lower the signal
In short: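 Expression quantified by Fluidigm qRT-PCR with ACTB, GAPDH and POLR2A normalization, fitted bidirectionally against 0.5% DMSO. Cells: HepaRG, plated 48 h then treated 48 h in serum-free induction medium, top concentration 100 uM with half-log dilutions.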

[4] = read-out: Cyclin D1 (CCND1), CCND1 (gene 595); assay: LTEA_HepaRG_CCND1: Life Technologies and Expression Analysis (LTEA) Assay for Cyclin D1 (CCND1) using HepaRG (AID 2283451); conditions: mRNA level, 48 h; actives raise or lower the signal;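 on AC50: differentiated human HepaRG liver cells in serum-free induction medium; TaqMan qRT-PCR transcript level normalised to ACTB GAPDH and POLR2A housekeeping genes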
In short: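 Expression of CCND1 was quantified by qRT-PCR on Fluidigm arrays using ACTB, GAPDH and POLR2A as reference genes. HepaRG cultures, plated 48 h beforehand, were dosed for 48 h at up to 100 uM (half-log, 8 points) in 0.5% DMSO.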

[5] = read-out: catalase (CAT), CAT (gene 847); assay: LTEA_HepaRG_CAT: Life Technologies and Expression Analysis (LTEA) Assay for catalase (CAT) using HepaRG (AID 2283452); conditions: mRNA level, 48 h; actives raise or lower the signal
In short: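 HepaRG cells in serum-free induction medium, 0.5% DMSO vehicle, exposed 48 h in duplicate over 8 half-log concentrations from 100 uM. CAT mRNA measured by qRT-PCR, normalized to ACTB, GAPDH, POLR2A; bidirectional fit versus DMSO.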

[6] = read-out: flavin-containing dimethylaniline monooxygenases 3 (FMO3), FMO3 (gene 2328); assay: LTEA_HepaRG_FMO3: Life Technologies and Expression Analysis (LTEA) Assay for flavin-containing dimethylaniline monooxygenases 3 (FMO3) using HepaRG (AID 2283453); conditions: mRNA level, 48 h; actives raise or lower the signal;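 on AC50: differentiated human HepaRG liver cells in serum-free induction medium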
In short: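 Eight-point concentration-response in serum-free HepaRG cultures (top 100 uM, 0.5% DMSO, 48 h). Read-out: FMO3 mRNA level normalized to three endogenous control genes, fitted bidirectionally versus vehicle.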

[7] = read-out: Cytochrome P450 (CYP1A1), CYP1A1 (gene 1543); assay: LTEA_HepaRG_CYP1A1: Life Technologies and Expression Analysis (LTEA) Assay for Cytochrome P450 (CYP1A1) using HepaRG (AID 2283454); conditions: mRNA level, 48 h; actives raise or lower the signal
In short: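 CYP1A1 transcript levels measured by Fluidigm qRT-PCR against three housekeeping genes, 48 h after chemical dosing of human HepaRG cells (highest concentration 100 uM, half-log steps, 0.5% DMSO vehicle). Gain or loss of signal fitted relative to DMSO.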

[8] = read-out: CFLAR gene, CFLAR (gene 8837); assay: LTEA_HepaRG_CFLAR: Life Technologies and Expression Analysis (LTEA) Assay for CFLAR gene using HepaRG (AID 2283455); conditions: mRNA level, 48 h; actives raise or lower the signal
In short: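 qRT-PCR read-out (Fluidigm/TaqMan) of CFLAR mRNA, normalized to three housekeeping genes, in differentiated human HepaRG cells after 48 h chemical exposure; 8-point half-log series from 100 uM in 0.5% DMSO; bidirectional curve fitting versus DMSO.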

[9] = read-out: Forkhead box O1 (FOXO1), FOXO1 (gene 2308); assay: LTEA_HepaRG_FOXO1: Life Technologies and Expression Analysis (LTEA) Assay for Forkhead box O1 (FOXO1) using HepaRG (AID 2283456); conditions: mRNA level, 48 h; actives raise or lower the signal
In short: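 HepaRG, 48 h exposure, 8-pt half-log series from 100 uM in 0.5% DMSO, duplicates; Fluidigm qRT-PCR mRNA, housekeeping-normalised; bidirectional fit vs DMSO baseline.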

[10] = read-out: growth arrest and DNA damage 45 (GADD45A), GADD45A (gene 1647); assay: LTEA_HepaRG_GADD45A: Life Technologies and Expression Analysis (LTEA) Assay for growth arrest and DNA damage 45 (GADD45A) using HepaRG (AID 2283458); conditions: mRNA level, 48 h; actives raise or lower the signal
In short: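 HepaRG, 48 h exposure, 8 conc. (top 100 uM, half-log steps), 0.5% DMSO vehicle, duplicates. Read-out: qRT-PCR mRNA level, housekeeping-normalized (ACTB/GAPDH/POLR2A). Curves fit bidirectionally vs DMSO baseline.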

[11] = read-out: Forkhead box O3 (FOXO3), FOXO3 (gene 2309); assay: LTEA_HepaRG_FOXO3: Life Technologies and Expression Analysis (LTEA) Assay for Forkhead box O3 (FOXO3) using HepaRG (AID 2283459); conditions: mRNA level, 48 h; actives raise or lower the signal
In short: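 qRT-PCR readout of FOXO3 transcript, normalized to three housekeeping genes (ACTB, GAPDH, POLR2A); gain or loss fitted against 0.5% DMSO vehicle. HepaRG cells, 48 h chemical exposure, 8-point half-log series, top 100 uM.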

[12] = read-out: ABC Transporter (ABCB1), ABCB1 (gene 5243); assay: LTEA_HepaRG_ABCB1: Life Technologies and Expression Analysis (LTEA) Assay for ABC Transporter (ABCB1) using HepaRG (AID 2283460); conditions: mRNA level, 48 h; actives raise or lower the signal
In short: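 HepaRG, 48 h exposure, 8-pt half-log series from 100 uM, 0.5% DMSO vehicle, duplicates. Readout: ABCB1 transcript by Fluidigm TaqMan qRT-PCR, housekeeping-normalized; bidirectional curve fit vs DMSO baseline.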

[13] = read-out: ABC Transporter (ABCC3), ABCC3 (gene 8714); assay: LTEA_HepaRG_ABCC3: Life Technologies and Expression Analysis (LTEA) Assay for ABC Transporter (ABCC3) using HepaRG (AID 2283462); conditions: mRNA level, 48 h; actives raise or lower the signal
In short: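 Transcript level by TaqMan qRT-PCR, normalised to three housekeeping genes, fitted in both directions relative to vehicle. Chemicals tested in duplicate at eight half-log concentrations up to 100 uM for 48 h on HepaRG cells (0.5% DMSO).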

[14] = read-out: ABC Transporter (ABCB11), ABCB11 (gene 8647); assay: LTEA_HepaRG_ABCB11: Life Technologies and Expression Analysis (LTEA) Assay for ABC Transporter (ABCB11) using HepaRG (AID 2283463); conditions: mRNA level, 48 h; actives raise or lower the signal
In short: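 HepaRG, 48 h exposure, 8-pt half-log CRC top 100 uM, 0.5% DMSO vehicle, duplicates. Readout: TaqMan qRT-PCR of ABCB11 mRNA, housekeeping-normalized (ACTB/GAPDH/POLR2A). Bidirectional fit vs DMSO baseline.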

[15] = read-out: ABC Transporter (ABCC2), ABCC2 (gene 1244); assay: LTEA_HepaRG_ABCC2: Life Technologies and Expression Analysis (LTEA) Assay for ABC Transporter (ABCC2) using HepaRG (AID 2283464); conditions: mRNA level, 48 h; actives raise or lower the signal
In short: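 Endpoint is ABCC2 transcript level from qRT-PCR, normalized to three housekeeping genes and fitted bidirectionally relative to DMSO. Human HepaRG cells received test chemical for 48 h at up to 100 uM (8 points, half-log steps, 0.5% DMSO), duplicate wells.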

[16] = read-out: Broad substrate specificity ATP-binding cassette transporter ABCG2 (Homo sapiens) (UniProt Q9UNQ0); assay: LTEA_HepaRG_ABCG2: Life Technologies and Expression Analysis (LTEA) Assay for ABC Transporter (ABCG2) using HepaRG (AID 2283465); conditions: mRNA level, 48 h; actives raise or lower the signal
In short: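 HepaRG, 48 h exposure, 8-pt half-log series from 100 uM, 0.5% DMSO vehicle, duplicates. Readout: ABCG2 transcript by qRT-PCR (Fluidigm array), housekeeping-normalized; bidirectional curve fit relative to DMSO baseline.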

[17] = read-out: ATP-citrate lyase (ACLY), ACLY (gene 47); assay: LTEA_HepaRG_ACLY: Life Technologies and Expression Analysis (LTEA) Assay for ATP-citrate lyase (ACLY) using HepaRG (AID 2283466); conditions: mRNA level, 48 h; actives raise or lower the signal
In short: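 qRT-PCR readout of ACLY transcript after 48 h chemical treatment of HepaRG cells; expression normalized to three housekeeping genes. Eight-point half-log series, highest 100 uM, 0.5% DMSO vehicle. Gain or loss fitted against DMSO baseline.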

[18] = read-out: Peroxisomal acyl-coenzyme A oxidase 1 (ACOX1) gene, ACOX1 (gene 51); assay: LTEA_HepaRG_ACOX1: Life Technologies and Expression Analysis (LTEA) Assay for Peroxisomal acyl-coenzyme A oxidase 1 (ACOX1) gene using HepaRG (AID 2283467); conditions: mRNA level, 48 h; actives raise or lower the signal
In short: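 HepaRG, 48 h chemical exposure, 8-pt half-log series from 100 uM top, 0.5% DMSO vehicle, duplicates. Readout: ACOX1 mRNA by Fluidigm qRT-PCR, housekeeping-normalized; bidirectional fit vs DMSO baseline.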

[19] = read-out: growth arrest and DNA damage 45 (GADD45B), GADD45B (gene 4616); assay: LTEA_HepaRG_GADD45B: Life Technologies and Expression Analysis (LTEA) Assay for growth arrest and DNA damage 45 (GADD45B) using HepaRG (AID 2283461); conditions: mRNA level, 48 h; actives raise or lower the signal
In short: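 Transcript level quantified by Fluidigm TaqMan qRT-PCR with three housekeeping genes for normalization, analyzed for up- or down-regulation against 0.5% DMSO. HepaRG cultures dosed 48 h at eight half-log concentrations up to 100 uM, duplicates.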

[20] = CEETOX_H295R_TESTO: CeeTox H295R High-throughput Steroidogenesis Assay for Testosterone (TESTO) (AID 2283457); conditions: actives raise or lower the signal;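 further: cells exposed to chemicals for 48 h before medium collection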
In short: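 Testosterone secreted into the medium over 48 h by H295R cells (maximum passage 10) was quantified by LC-MS/MS after MTBE extraction. Fitted in both directions against DMSO, with concentrations diluted until MTT viability was ≥70%.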

Measured: AC50

Sequence of Fatty acid synthase (Homo sapiens) (P49327 whole entry, looked up): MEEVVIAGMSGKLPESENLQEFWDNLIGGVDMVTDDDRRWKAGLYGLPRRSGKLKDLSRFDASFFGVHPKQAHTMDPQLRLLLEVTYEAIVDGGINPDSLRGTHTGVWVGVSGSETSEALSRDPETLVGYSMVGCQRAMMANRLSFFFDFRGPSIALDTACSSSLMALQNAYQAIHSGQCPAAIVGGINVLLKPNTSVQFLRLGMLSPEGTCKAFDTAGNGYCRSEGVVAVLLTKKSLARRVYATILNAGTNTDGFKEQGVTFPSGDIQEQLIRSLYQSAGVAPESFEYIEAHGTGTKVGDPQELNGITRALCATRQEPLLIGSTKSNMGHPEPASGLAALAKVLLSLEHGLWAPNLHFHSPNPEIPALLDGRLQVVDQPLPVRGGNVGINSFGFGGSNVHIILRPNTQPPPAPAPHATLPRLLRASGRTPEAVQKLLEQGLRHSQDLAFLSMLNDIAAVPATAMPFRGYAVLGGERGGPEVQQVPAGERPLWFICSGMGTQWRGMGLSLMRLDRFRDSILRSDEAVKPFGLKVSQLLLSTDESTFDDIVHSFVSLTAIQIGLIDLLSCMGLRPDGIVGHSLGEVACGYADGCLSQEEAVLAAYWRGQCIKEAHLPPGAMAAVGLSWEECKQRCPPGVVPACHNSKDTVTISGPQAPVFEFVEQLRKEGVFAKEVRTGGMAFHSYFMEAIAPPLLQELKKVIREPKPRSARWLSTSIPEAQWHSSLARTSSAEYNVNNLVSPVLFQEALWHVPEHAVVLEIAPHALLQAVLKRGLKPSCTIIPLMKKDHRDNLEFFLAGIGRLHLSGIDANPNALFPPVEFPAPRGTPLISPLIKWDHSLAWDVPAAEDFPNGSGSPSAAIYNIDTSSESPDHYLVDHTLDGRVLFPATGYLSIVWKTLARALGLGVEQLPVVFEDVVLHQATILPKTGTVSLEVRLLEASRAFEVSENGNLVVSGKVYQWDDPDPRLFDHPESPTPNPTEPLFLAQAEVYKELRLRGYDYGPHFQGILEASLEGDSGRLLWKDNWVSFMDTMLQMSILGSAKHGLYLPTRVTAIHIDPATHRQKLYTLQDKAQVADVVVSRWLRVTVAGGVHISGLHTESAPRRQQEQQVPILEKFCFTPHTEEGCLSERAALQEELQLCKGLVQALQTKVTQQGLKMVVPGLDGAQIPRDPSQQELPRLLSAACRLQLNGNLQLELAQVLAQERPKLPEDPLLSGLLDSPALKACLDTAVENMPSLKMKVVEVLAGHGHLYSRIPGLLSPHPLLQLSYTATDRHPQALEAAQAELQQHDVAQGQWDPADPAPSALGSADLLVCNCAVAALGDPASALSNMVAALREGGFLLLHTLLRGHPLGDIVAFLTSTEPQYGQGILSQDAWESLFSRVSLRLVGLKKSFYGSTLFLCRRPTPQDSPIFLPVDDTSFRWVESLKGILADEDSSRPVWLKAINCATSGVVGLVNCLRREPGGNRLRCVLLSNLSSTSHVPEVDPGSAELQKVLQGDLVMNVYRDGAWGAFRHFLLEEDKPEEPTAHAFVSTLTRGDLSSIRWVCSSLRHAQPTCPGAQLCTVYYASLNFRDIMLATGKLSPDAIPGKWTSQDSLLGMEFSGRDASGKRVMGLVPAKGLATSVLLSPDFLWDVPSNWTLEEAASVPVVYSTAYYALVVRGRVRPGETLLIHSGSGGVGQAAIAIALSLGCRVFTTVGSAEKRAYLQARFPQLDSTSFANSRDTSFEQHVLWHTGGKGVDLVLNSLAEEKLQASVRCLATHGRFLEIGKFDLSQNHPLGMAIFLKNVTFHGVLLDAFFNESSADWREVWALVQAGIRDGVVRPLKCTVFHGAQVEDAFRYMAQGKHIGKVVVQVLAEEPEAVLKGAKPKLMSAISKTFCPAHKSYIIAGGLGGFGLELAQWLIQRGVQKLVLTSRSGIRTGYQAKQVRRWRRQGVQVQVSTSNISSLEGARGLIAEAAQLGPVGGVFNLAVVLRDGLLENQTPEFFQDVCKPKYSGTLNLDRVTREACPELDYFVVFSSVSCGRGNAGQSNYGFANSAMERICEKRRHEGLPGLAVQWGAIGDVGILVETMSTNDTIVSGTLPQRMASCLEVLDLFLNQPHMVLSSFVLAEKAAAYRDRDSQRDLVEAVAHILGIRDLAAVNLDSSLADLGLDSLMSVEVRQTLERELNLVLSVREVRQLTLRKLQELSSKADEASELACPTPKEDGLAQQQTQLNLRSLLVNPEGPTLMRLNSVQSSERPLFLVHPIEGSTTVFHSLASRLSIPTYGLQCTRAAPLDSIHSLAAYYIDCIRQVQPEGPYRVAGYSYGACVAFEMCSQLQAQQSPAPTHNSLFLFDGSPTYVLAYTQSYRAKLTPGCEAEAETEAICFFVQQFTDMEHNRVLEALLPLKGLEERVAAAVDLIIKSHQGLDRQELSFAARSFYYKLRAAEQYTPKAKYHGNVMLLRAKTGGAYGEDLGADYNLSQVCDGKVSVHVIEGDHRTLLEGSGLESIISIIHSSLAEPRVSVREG
Sequence of Broad substrate specificity ATP-binding cassette transporter ABCG2 (Homo sapiens) (Q9UNQ0 whole entry, looked up): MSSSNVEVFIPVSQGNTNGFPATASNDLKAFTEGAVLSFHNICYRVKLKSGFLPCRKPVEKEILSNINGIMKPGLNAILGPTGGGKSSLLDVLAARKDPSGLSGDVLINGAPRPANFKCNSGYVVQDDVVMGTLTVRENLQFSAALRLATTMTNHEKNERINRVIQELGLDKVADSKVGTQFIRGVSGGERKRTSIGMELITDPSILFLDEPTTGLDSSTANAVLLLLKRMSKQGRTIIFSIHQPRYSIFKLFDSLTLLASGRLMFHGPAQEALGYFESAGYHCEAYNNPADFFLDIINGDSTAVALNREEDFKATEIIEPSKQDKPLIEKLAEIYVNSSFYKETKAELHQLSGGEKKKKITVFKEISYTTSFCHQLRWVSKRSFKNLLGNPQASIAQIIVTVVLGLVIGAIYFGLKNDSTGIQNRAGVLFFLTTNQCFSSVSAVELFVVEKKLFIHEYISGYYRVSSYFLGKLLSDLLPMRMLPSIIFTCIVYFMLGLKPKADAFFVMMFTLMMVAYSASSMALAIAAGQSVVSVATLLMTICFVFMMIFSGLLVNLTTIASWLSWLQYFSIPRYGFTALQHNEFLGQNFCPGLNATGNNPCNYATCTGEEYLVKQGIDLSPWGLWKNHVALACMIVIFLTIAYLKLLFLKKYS

c1ccc2cc3c(ccc4ccccc43)cc2c1
inactive: [2] | [3] | [10] | [13] | [15] | [16] | [17]
active: [1] 4.82 µM | [4] 9.56 µM | [5] 15.4 µM | [6] 13.6 µM | [7] 1.66 µM | [8] 10.5 µM | [9] 17.8 µM | [11] 6.54 µM | [12] 13.2 µM | [14] 14.6 µM | [18] 18.8 µM

CC(=O)NC1(c2cccc(F)c2)CCN(CC[C@@]2(c3ccc(Cl)c(Cl)c3)CN(c3ccccc3)C(=O)CO2)CC1
inactive: [1] | [2] | [3] | [4] | [5] | [9] | [10] | [11] | [19] | [13] | [16] | [17] | [18]
active: [7] 20 µM | [8] 56.1 µM | [12] 68.7 µM | [14] 20.8 µM | [15] 71.9 µM

C[C@@H]1C[C@H]2[C@@H]3CCC4=CC(=O)C=C[C@]4(C)[C@@]3(F)[C@@H](O)C[C@]2(C)[C@@]1(O)C(=O)COP(=O)(O)O
inactive: [1] | [2] | [3] | [4] | [5] | [6] | [7] | [8] | [9] | [10] | [11] | [12] | [19] | [13] | [14] | [15] | [16] | [17] | [18]

O=c1c(-c2ccc(O)cc2)coc2cc(O)ccc12
active: [20] 16.4 µM
inactive: [1] | [2] | [3] | [4] | [5] | [7] | [8] | [9] | [10] | [11] | [12] | [13] | [14] | [15] | [17] | [18]

CCCCCCCCC(=O)O
inactive: [1] | [2] | [3] | [4] | [5] | [7] | [8] | [9] | [10] | [11] | [12] | [19] | [13] | [14] | [15] | [17] | [18]

CCc1nn(C2CCCCC2)c2cc(C3(C#N)CCC(C(=O)O)CC3)ccc12 (stereo not drawn)
inactive: [2] | [11] | [13] | [15] | [18]
active: [1] 85.1 µM | [3] 73.2 µM | [4] 19.5 µM | [5] 77.2 µM | [7] 14.4 µM | [8] 8.95 µM | [9] 86 µM | [10] 77.6 µM | [12] 12.4 µM | [14] 82.8 µM | [16] 13 µM | [17] 25.5 µM

CCCOc1sc(C(=O)N2CCC(c3cc(CN)ccc3F)CC2)c(C)c1Br
inactive: [1] | [2] | [3] | [4] | [5] | [7] | [8] | [9] | [10] | [11] | [12] | [19] | [13] | [14] | [15] | [17] | [18]
